Tb PFK inh-1 = T. brucei PFK enzyme inhibition; O15648; T. brucei PFK, ADP-Glo luminescence; Potency, µM (highest dose often 57.5 µM), without a hit: at the top dose activity, negative = inhibition, most hits filed as inhibitors; 0.17% of 330,000 active; AID 485367;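 further: 0% = uninhibited 1x PFK enzyme wells and -100% = no-enzyme wells; nearly all actives have a fitted effect of over 60% in size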
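PFK 1.25 nM, F6P 0.5 mM, ATP 0.1 mM, 0.1 M TEA pH 8.0, 5 mM MgCl2, 0.01% Tween20, 0.1% BSA; 45 min RT. ADP-Glo readout. qHTS titration up to 57 uM; curves fitted, compounds curve-classed.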
VDR inh = blocks the human vitamin D receptor; P11473; VDR-SRC2-3 peptide fluorescence polarization, 2 h; Potency, µM, without a hit: max response, negative = inhibition, usual class: inhibitors; 0.93% of 400,000 active; AID 504847; further: on the % scale 0 is the no-effect control and ±100 the full control effect
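The screen uses fluorescence polarization to detect compounds that interfere with recruitment of the SRC2-3 coactivator peptide to VDR; plates are read after 2 h at room temperature.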
BRCA1 expr act = activators of BRCA1 expression | MCF7-BRCA1-FFLuc reporter, luminescence, 48 h; response scale: scaled: vehicle 0%, 10 µM genistein 100% | Potency, µM (series often up to 46.1 µM), without a hit: top-dose activation, usual class: activators | 1.1% of 380,000 active; further: nearly all actives have a fitted effect of over 80% in size
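48 h compound treatment of MCF7-BRCA1-FFLuc cells (phenol-red free MEM, 37 °C), then 15 min with luciferase substrate and luminescence imaging.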
PLK1 PBD block = blocks phosphopeptide binding to human PLK1 polo-box domain | P53350 | Plk1 PBD binding of FITC phosphopeptide, fluorescence polarization | Potency, µM, for the others: max response, negative = inhibition, actives largely listed as inhibitors | 2.8% of 360,000 active; further: series mostly up to about 57 µM; on the % scale 0 is the no-effect control and ±100 the full control effect; nearly all actives have a fitted effect of over 65% in size
Target sequence (P53350 whole entry, looked up, the tested form may be a part): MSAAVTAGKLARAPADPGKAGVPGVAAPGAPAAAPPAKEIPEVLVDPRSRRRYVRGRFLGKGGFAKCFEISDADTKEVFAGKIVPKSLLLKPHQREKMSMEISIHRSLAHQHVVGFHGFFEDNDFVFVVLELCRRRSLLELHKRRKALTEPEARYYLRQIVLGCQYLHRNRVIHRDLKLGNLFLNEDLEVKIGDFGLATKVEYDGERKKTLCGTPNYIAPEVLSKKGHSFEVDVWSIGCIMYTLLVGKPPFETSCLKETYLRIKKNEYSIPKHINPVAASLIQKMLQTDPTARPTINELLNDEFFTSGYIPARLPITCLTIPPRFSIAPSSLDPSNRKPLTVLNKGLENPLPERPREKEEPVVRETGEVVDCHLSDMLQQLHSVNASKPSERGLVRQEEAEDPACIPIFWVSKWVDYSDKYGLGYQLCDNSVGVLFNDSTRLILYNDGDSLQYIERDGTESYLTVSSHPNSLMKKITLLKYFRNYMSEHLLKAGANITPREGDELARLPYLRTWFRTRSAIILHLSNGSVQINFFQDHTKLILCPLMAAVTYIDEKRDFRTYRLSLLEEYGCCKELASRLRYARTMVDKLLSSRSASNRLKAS
Tb PFK KinaseGlo = orthogonal confirmation of T. brucei phosphofructokinase inhibitors. 47% of 1,100 active. Tb PFK enzyme, ATP depletion, Kinase-Glo Plus luminescence. shares compounds with Tb PFK inh-1. Potency, µM (top dose mostly 57.5 µM), for inactives: top-dose inhibition; calls by dose curve; further: nearly all actives have a fitted effect of over 60% in size
Tb PFK inh-2 = T. brucei PFK enzyme inhibition, hit validation; shares compounds with Tb PFK inh-1; purified T. brucei PFK, ADP-Glo luminescence, 45 min; Potency, µM (highest dose often 57.5 µM), inactives show top-dose activity change, negative = inhibition, most hits filed as inhibitors; 41% of 1,100 active; AID 504637;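 further: plate controls were full PFK enzyme control for no effect and no enzyme control for full effect; nearly all actives have a fitted effect of over 60% in size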
* = called active by the depositor; u = inconclusive; x = no result given; ! = a repeat was not active. This is a sample that favours compounds with a hit; in the whole collection about 3.9% have one here. Unless noted, the call rests on the fitted dose curve; in most records, active means well fitted curve in the direction sought with a large enough effect; inconclusive means small, poorly fitted or top-dose-only effect, or another doubt; inactive means no such curve, though single readings can be large; an effect the other way counts as inactive or inconclusive. Potency means the concentration at half of the fitted maximal effect.

SMILES	Tb PFK inh-1	VDR inh	BRCA1 expr act	PLK1 PBD block	Tb PFK KinaseGlo	Tb PFK inh-2
COc1cc(CN2CCN(C(=O)Cc3ccccc3)CC2)cc(OC)c1OC	0%	2%	-8%	0%	x	x
CCCN(CCC)c1c([N+](=O)[O-])cc(C(F)(F)F)cc1[N+](=O)[O-]	x	11%	x	x	x	x
O=C1c2ccccc2C(=O)N1/N=C/c1ccc(O)c(O)c1O	19µM*	79µM*	-10%	13µM*	11µM*	27µM*
O=C(Nc1ccccc1C(F)(F)F)c1cccn(Cc2ccccc2)c1=O	x	7%	-3%	x	x	x
Nc1n[nH]c(=S)n1/N=C1/C(=O)Nc2ccccc21	u	u	-1%	27µM*	3µM*	9.5µM*
Cc1o[nH]c(=O)c1C[C@H](N)C(=O)O	x	15%	x	x	x	x
Cn1c(=O)n(C)c2cc(CNCCc3ccccc3F)ccc21	x	10%	x	x	x	x
CC1CN(c2ccc([N+](=O)[O-])cc2Cl)CCN1 (centres undefined)	9.5µM*	-16%	-6%	-4%	27µM*	30µM*
CC[C@H](Oc1ccc(Cl)cc1)C(=O)OC1C[C@H]2CC[C@@H](C1)N2C (some centres undefined)	x	-2%	x	x	x	x
O=C1C=C(NCc2ccc(Cl)cc2Cl)C2(CCCCC2)O1	11µM*	-6%	-44%	-10%	5.4µM*	17µM*
CCOc1ccccc1NC(=O)COc1coc(CN2CCc3ccccc32)cc1=O	u	2%	-29%	-7%	13%	-21%
O=[N+]([O-])c1ccc(NCc2ccncc2)cc1	5.4µM*	0%	-16%	-2%	3.4µM*	7.6µM*
CCc1ccc(N2C(=O)NC(=O)/C(=C/c3cccn3CCOc3ccc(C(C)CC)cc3)C2=O)cc1 (centres undefined)	-1%	-8%	u	-11%	x	x
O=S1(=O)CCN(Cc2ccc(Cl)c(C(F)(F)F)c2)CC1	u	16%	-2%	-8%	24µM*	u
O=C(CCCn1c(SCC(=O)c2ccc(O)c(O)c2)nc2ccccc2c1=O)NCC1CCCO1 (centres undefined)	u	14%	0%	-7%	u	u
Cc1noc(NS(=O)(=O)c2ccc(NC(=O)Cc3ccc([N+](=O)[O-])cc3)cc2)c1C	6µM*	-28%	6%	-18%	3.4µM*	12µM*
CCOC(=O)[C@]12Cc3cc(C)ccc3[C@H]1N(CCC(=O)OC)C(=O)c1cc(OC)ccc12	x	x	-71%	u	x	x
Cc1occc(=O)c1OC(=O)Nc1ccc(Cl)c(Cl)c1	30µM*	-12%	-58%	-11%	u	u
CC1C(=O)OC2O[C@]3(C)CC[C@H]4C(C)CCC1[C@]24OO3 (some centres undefined)	x	-10%	x	x	x	x
NS(=O)(=O)c1ccc(NC(=S)NCc2ccc(F)cc2)cc1	24µM*	u	-14%	21µM*	11µM*	24µM*
Nc1c(C(=O)Nc2ccc(Cl)cc2)sc2nc3c(cc12)N1CCC3CC1	x	1%	24%	x	x	x
O=C(Cc1ccc(F)cc1)Nc1ccc(S(=O)(=O)N2CCCC2)cc1	17µM*	-16%	-4%	-2%	u	u
O=C(NN=Cc1ccc(N(CCCl)CCCl)cc1Cl)c1cccnc1	x	-3%	-79%	-2%	x	x
S=C(NCc1ccc(Cl)cc1)Nc1ccncc1	8.5µM*	-14%	-4%	-12%	7.6µM*	12µM*
CC(C)n1ncc2c(C(=O)Nc3ccc(S(N)(=O)=O)cc3)cc(C3CC3)nc21	u	-9%	-18%	-9%	-33%	u
SMILES	Tb PFK inh-1	VDR inh	BRCA1 expr act	PLK1 PBD block	Tb PFK KinaseGlo	Tb PFK inh-2
O=c1[nH]c(O)c(C=Nc2ccccc2Sc2ccccc2)c(=O)[nH]1	-3%	3%	17%	-15%	x	x
O=C(NCCc1c[nH]c2ccccc12)OCCSS(=O)(=O)O	24µM*	-20%	-19%	-28%	24µM*	u
Cn1cccc1-c1cccnc1	x	3%	x	x	x	x
Cc1ccc(-c2csc3n[nH]c(=S)n23)cc1	u	-33%	7%	-29%	0.3µM*	0.43µM*
CC[C@H](C)[C@H](NC(=O)[C@H](CCCN=C(N)N)NC(=O)[C@H](CCCN=C(N)N)NC(=O)[C@H](CC(C)C)NC(=O)[C@H](Cc1ccccc1)NC(=O)CNC(=O)CNC(=O)[C@@H](N)Cc1ccc(O)cc1)C(=O)O	x	-2%	x	x	x	x
CC(=O)N1C[C@H](O)C[C@H]1C(=O)O	-1%	-11%	-8%	u	x	x
O=[N+]([O-])c1cccc(CCl)c1	0%	-3%	0%	-21%	x	x
CNC(=S)N1CCN(c2ccc(Cl)c(Cl)c2)CC1	27µM*	0%	-16%	-5%	13µM*	27µM*
O=C1C(=O)N(CCCn2ccnc2)C(c2cccc(Br)c2)/C1=C(\O)c1ccc2c(c1)OCCO2 (centres undefined)	u	-23%	3%	30µM*	u	u
Cc1nc(Cl)sc1C(=O)Nc1ccc2ccccc2c1	2%	1%	-27%	-4%	x	x
NS(=O)(=O)c1ccc(NC(=S)NCc2ccc(Cl)cc2)cc1	12µM*	u	-20%	11µM*	2.7µM*	5.4µM*
O=c1/c(=C\c2cc([N+](=O)[O-])cc([N+](=O)[O-])c2O)sc2nc3ccccc3n12	u	40µM*	-5%	u	u	-7%
CNCC/C=C\c1cccnc1	x	0%	x	x	x	x
O=S(=O)(c1ccc(NC(=S)NCc2ccc(F)cc2)cc1)N1CCOCC1	24µM*	-9%	-23%	-13%	12µM*	30µM*
Cc1ccc(S(=O)(=O)N(C(=O)c2ccncc2)c2ccc(OC(=O)c3ccncc3)c3ccccc23)cc1	17µM*	u	-17%	9.5µM*	2.4µM*	2.7µM*
CCCOC(=O)c1cc2c(cn1)[nH]c1ccccc12	x	-14%	x	x	x	x
Cc1cc(C)cc(-n2c(=O)[nH]c3ccccc3c2=O)c1	x	13%	x	x	x	x
O=C(CSc1nnc(CNc2ccc(F)cc2)o1)N1CCCc2ccccc21	27µM*	u	15%	27µM*	12µM*	27µM*
O=c1cccc2n1CC1CC2CN2CCCCC12 (centres undefined)	x	2%	x	x	x	x
N#Cc1cc2c(nc1SCC(=O)Nc1ccc(Cl)c(C(F)(F)F)c1)C1CCN2CC1	x	-13%	x	x	x	x
O=C(CN1C(=O)/C(=C2\SC(=S)N(CCS(=O)(=O)O)C2=O)c2ccccc21)Nc1cccc(Br)c1	27µM*	u	-20%	6.7µM*	4.3µM*	7.6µM*

Screening data deposited in PubChem by National Center for Advancing Translational Sciences (NCATS).
